Results as given in PubChem BioAssay.
Active and inactive are the calls of the source.

Key:
[1] = small molecules captured by biotinylated probe aFSTL3 – biochemical, small-molecule microarray, fluorescence 635/667, stem cell growth factor project, primary screen (AID 1064); conditions: higher = more signal;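 further: measures binding of the biotinylated anti-FSTL3 antibody to printed compounds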
[2] = binders from COS7 lysate, DM2A8 probe, primary screen, torsin A project, cell lysate, small-molecule microarray, fluorescence 635/667 (AID 1065); conditions: higher = more signal, COS7 lysate expressing mutant human TOR1A
[3] = small molecules captured by biotinylated probe aFGF2 – biochemical, small-molecule microarray, fluorescence 635/667, stem cell growth factor project, primary screen (AID 1067); conditions: higher = more signal;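 further: measures binding of biotinylated aFGF2 protein to printed compounds on slides; z-score merges feature fluorescence and signal-to-noise across triplicate slides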
[4] = small molecules captured by biotinylated probe aFGF10 – biochemical, small-molecule microarray, fluorescence 635/667, stem cell growth factor project, primary screen (AID 1071); conditions: higher = more signal;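 further: score merges 667 nm spot intensity and signal to noise from triplicate slides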
[5] = target: Neurogenic locus notch homolog protein 2 (Homo sapiens) (UniProt Q04721); assay: small molecules binding Notch2 protein – biochemical, small-molecule microarray, 635 nm fluorescence, stem cell growth factors, primary screen (AID 1073); conditions: higher = more signal
Neurogenic locus notch homolog protein 2 (Homo sapiens), sequence (Q04721 whole entry, looked up, canonical isoform): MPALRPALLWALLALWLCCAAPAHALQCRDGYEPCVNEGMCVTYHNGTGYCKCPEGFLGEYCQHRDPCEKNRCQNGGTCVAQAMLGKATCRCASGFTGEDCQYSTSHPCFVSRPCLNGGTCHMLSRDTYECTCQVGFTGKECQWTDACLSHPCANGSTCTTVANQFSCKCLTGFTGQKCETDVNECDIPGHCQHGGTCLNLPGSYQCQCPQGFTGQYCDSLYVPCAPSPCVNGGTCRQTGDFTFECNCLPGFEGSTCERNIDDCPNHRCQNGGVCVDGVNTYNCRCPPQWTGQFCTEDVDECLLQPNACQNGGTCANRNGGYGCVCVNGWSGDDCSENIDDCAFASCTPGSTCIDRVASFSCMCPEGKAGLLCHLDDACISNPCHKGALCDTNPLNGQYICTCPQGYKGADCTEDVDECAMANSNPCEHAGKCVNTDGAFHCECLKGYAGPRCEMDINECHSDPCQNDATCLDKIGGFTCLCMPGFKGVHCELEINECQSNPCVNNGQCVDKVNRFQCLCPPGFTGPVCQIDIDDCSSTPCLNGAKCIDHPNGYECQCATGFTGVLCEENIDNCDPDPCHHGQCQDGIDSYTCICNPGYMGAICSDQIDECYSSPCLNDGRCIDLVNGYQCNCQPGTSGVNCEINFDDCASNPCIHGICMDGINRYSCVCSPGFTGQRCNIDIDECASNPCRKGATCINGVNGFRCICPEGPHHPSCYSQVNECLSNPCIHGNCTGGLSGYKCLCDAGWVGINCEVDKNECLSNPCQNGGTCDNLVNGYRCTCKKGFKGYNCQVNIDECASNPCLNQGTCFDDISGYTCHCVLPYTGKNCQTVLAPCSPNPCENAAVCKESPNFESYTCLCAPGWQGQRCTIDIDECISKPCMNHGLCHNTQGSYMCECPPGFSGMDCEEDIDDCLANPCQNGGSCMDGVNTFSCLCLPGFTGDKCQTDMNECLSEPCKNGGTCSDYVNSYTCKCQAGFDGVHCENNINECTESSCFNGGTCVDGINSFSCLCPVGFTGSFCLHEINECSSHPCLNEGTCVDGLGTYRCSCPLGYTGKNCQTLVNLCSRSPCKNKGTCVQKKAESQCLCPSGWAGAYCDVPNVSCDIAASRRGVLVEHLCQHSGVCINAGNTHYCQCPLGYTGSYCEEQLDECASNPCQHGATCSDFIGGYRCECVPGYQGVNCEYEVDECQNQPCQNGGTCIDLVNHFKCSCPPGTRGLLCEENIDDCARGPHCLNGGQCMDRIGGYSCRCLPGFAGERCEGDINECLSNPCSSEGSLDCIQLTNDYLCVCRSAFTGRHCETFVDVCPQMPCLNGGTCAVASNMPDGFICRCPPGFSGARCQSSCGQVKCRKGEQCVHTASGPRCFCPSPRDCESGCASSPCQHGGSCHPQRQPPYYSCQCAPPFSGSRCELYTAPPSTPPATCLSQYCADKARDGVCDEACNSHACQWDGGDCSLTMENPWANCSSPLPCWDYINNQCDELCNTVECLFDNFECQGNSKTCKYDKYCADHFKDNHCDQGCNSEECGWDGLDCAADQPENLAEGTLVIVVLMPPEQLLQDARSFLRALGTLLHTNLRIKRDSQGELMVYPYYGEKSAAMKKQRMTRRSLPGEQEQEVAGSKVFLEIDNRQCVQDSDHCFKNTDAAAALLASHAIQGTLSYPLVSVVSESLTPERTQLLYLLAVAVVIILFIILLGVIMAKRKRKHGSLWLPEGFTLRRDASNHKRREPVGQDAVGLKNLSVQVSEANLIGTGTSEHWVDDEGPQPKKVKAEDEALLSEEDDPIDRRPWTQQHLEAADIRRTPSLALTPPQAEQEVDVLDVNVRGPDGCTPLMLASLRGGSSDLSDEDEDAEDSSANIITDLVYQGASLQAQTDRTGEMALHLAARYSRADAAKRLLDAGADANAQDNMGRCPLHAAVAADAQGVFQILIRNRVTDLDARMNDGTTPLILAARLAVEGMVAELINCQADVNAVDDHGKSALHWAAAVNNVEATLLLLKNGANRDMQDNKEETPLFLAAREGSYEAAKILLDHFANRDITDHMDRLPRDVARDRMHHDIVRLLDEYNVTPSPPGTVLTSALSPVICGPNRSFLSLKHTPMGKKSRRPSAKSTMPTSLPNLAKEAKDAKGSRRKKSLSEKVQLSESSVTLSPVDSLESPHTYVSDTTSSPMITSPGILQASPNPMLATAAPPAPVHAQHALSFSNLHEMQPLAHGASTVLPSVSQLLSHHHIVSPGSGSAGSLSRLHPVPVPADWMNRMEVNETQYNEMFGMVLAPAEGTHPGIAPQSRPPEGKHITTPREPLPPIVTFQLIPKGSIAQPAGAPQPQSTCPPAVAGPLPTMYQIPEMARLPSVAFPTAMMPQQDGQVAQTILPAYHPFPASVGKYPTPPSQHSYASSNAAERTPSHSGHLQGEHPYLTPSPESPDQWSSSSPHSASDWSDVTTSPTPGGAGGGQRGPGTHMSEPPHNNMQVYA

[6] = target: Pro-neuregulin-1, membrane-bound isoform (Homo sapiens) (UniProt Q02297); assay: small molecules binding neuregulin-1 protein – biochemical, small-molecule microarray, fluorescence 635/667, psychiatric disease protein project, primary screen (AID 1075); conditions: NRG1 binding, 635 nm fluorescence, higher = more signal;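 further: score combines 667 nm spot fluorescence with signal to noise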
Pro-neuregulin-1, membrane-bound isoform (Homo sapiens), sequence (Q02297 whole entry, looked up, the tested form may be a part, canonical isoform): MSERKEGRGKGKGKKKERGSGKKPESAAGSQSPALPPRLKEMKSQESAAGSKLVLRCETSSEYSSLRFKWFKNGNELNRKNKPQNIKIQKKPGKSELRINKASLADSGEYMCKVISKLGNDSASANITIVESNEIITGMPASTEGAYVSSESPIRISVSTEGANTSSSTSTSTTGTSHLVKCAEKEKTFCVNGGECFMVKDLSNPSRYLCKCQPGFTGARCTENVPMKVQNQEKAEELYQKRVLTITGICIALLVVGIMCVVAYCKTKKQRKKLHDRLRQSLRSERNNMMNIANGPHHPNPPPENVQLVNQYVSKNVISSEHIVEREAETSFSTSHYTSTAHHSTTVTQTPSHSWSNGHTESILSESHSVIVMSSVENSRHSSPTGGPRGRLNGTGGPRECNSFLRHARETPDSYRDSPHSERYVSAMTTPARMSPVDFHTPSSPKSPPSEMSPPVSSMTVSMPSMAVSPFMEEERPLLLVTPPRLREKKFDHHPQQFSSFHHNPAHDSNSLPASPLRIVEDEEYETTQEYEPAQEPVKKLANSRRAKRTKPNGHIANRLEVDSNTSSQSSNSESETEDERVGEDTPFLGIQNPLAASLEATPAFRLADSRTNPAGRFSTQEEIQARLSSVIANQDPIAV

[7] = tested on: Neuregulin-1 EGF-like domain; assay: small molecules binding NRG1 EGF domain – biochemical, small-molecule microarray, 635 nm fluorescence, primary screen (AID 1081); conditions: higher = more signal;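 further: binding of the protein to compounds printed on small-molecule microarray slides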
[8] = FRG1 expression reporter modulators in myotubes – cell-based, C2C12 myotubes, firefly/Renilla luciferase, luminescence, FRG1 inhibition for FSHD, primary screen (AID 1084); conditions: FRG1 promoter luciferase, higher = more signal, called active from +8 up or from −8 down
[9] = small molecules captured by biotinylated probe aFST – biochemical, small-molecule microarray, fluorescence 635/667, stem cell growth factor project, primary screen (AID 1086); conditions: higher = more signal;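 further: score merges 667 nm fluorescence with signal-to-noise of each printed compound spot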
[10] = binders of probe aHhip on microarray, primary screen, stem cell growth factor project, biochemical, small-molecule microarray, fluorescence 635/667 (AID 1087); conditions: higher = more signal;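 further: score merges spot fluorescence at 667nm with spot signal to noise ratio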

Row | SMILES | composite z-score [1] | composite z-score [2] | composite z-score [3] | composite z-score [4] | composite z-score [5] | composite z-score [6] | composite z-score [7] | z-score [8] | composite z-score [9] | composite z-score [10]
1 | CCCNC(=O)OC[C@H]1O[C@H](CCON=C[C@@H](NS(=O)(=O)c2ccc(C)cc2)[C@H](C)C=CCC(=O)OC)C=C[C@@H]1Oc1ccc(OC)cc1 | -0.341 | 0.724 | -0.0425 | -0.183 | -0.127 | -0.703 | -0.83 | -0.122 (inactive) | 0.118 | -0.0994
2 | C=CC[C@@H]1C=CC(ON=C(C)C)[C@@H](CO)O1 (stereo not given in full) | 0.0856 | -0.809 | -0.196 | -0.246 | -0.561 | -0.34 | -0.0889 | 1.35 (inactive) | -0.238 | 0.107
3 | CC(C)=CCCC(C)=CCON=C1C[C@@H](O)[C@@H](O)[C@@H]2[C@@H]3C(=O)N([C@@H](C)c4ccccc4)C(=O)[C@@H]3CC[C@@H]12 | -0.465 | -0.0543 | -0.0493 | 0.374 | 0.449 | 0.137 | 0.661 | -0.366 (inactive) | 0.11 | -0.249
4 | CO[C@@H]1COC(=O)[C@@H]2CCCN2C(=O)[C@@H](C)COC(=O)CCC[C@H]1C | -0.468 | 0.352 | -0.0836 | 0.367 | 0.997 | -0.0887 | 1.19 | -0.343 (inactive) | -0.288 | -0.0645
5 | C[C@H]1CC[C@H]2C(=O)OC(COc3ccc(C(C)(C)C)cc3)CN2[C@@H]1c1ccc(Br)cc1 (stereo not given in full) | -0.373 | -0.52 | -0.169 | 0.62 | -0.123 | 0.449 | 1.05 | 0.458 (inactive) | -0.0895 | -0.0618
6 | CC(=O)OC[C@H]1O[C@@H](ON=C(C)CCN2CCCCc3nc(C)c(C)cc32)[C@H](OC(C)=O)[C@@H](OC(C)=O)[C@@H]1OC(C)=O | -0.587 | 0.515 | -0.0801 | 0.751 | 1 | 0.853 | 1.16 | 0.694 (inactive) | 0.551 | 0.0881
7 | O=C1C[C@@H](O)[C@@H](O)[C@@H]2[C@@H]3C(=O)N(Cc4ccccc4)C(=O)[C@@H]3CC[C@H]12 | -0.344 | 0.49 | -0.129 | 0.339 | 0.438 | 0.235 | 0.632 | -0.725 (inactive) | 0.256 | 0.0053
8 | COC(=O)[C@@H]1CC[C@H](C)[C@@H](c2ccc(Br)cc2)N1C[C@H](O)CN=[N+]=[N-] | -0.0566 | 0.143 | -0.0925 | 0.171 | -0.0324 | 0.374 | -0.0594 | 0.348 (inactive) | -0.193 | 0.478
9 | COC(=O)[C@@H]1CC[C@H](C)[C@@H](c2ccc(C)cc2)N1C(=O)c1ccc(C=NO[C@@H](C)c2cc(-c3c(C)cc(C)cc3C)no2)cc1 | -0.4 | 0.58 | -0.166 | 0.219 | 0.239 | 0.0688 | 0.38 | -1.21 (inactive) | 0.188 | -0.0237
10 | CCOC(=O)[C@H](CC(C)C)NC(=O)CCC1CC(OC(=O)NCCc2ccc(F)cc2)CC2(CCCC(COC(=O)NCCOC)O2)O1 (stereo not given in full) | 0.12 | 0.305 | -0.043 | 0.862 | 1.15 | 0.32 | 1.13 | 1.44 (inactive) | 0.158 | 0.0092
11 | O=C1[C@H]2[C@H]3[C@H](O)[C@H](O)CC(=NO[C@@H]4O[C@H](CO)[C@@H](O)[C@H](O)[C@H]4O)[C@@H]3CC[C@H]2C(=O)N1C[C@@H]1CCCO1 | -0.603 | -0.038 | -0.0908 | 0.529 | 1.06 | -0.0236 | 0.298 | 0.746 (inactive) | 0.254 | 0.0505
12 | CC(C)CON=C1C[C@@H](O)[C@@H](O)[C@@H]2[C@@H]3C(=O)N(C(C)(C)C)C(=O)[C@@H]3CC[C@@H]12 | -0.7 | 2.77 | -0.243 | -0.541 | -0.483 | -0.517 | 0.694 | 0.0071 (inactive) | -0.0117 | -0.303
13 | Cc1cc2c(nc1C)CCCCN2CC(O)CN1CCCc2nc(-c3ccc(Br)cc3)ccc21 (stereo not given) | -0.193 | 0.514 | -0.019 | 0.673 | 0.513 | 0.548 | 1.02 | 2.29 (inactive) | 0.5 | -0.146
14 | CCOC(=O)CCN1C(=O)[C@H]2[C@H]3[C@H](O)[C@H](O)CC(=NNC(=O)OCC)[C@H]3CC[C@H]2C1=O | -0.264 | 0.345 | -0.162 | -0.188 | -0.752 | 0.189 | 0.54 | 0.115 (inactive) | 0.0166 | -0.0237
15 | CCOC(=O)[C@H](Cc1ccccc1)NC(=O)CCC1CC(OC(=O)NCc2cccc3ccccc23)CC2(CCCC(COC(=O)NCc3ccc4c(c3)OCO4)O2)O1 (stereo not given in full) | -0.341 | -0.261 | -0.0391 | 0.694 | 0.305 | 0.188 | 1.07 | 1.4 (inactive) | 0.0918 | -0.134
16 | CON=C(C)CCN1CCCc2nc(C)c(C)cc21 | -0.411 | -0.205 | -0.0266 | 0.28 | 0.512 | 0.397 | 0.908 | 0.885 (inactive) | 0.192 | 0.12
17 | C=CC[C@@H]1C=C[C@H](ON=CC[C@@H]2C=C[C@H](OC(C)=O)[C@@H](COC(C)=O)O2)[C@@H](CO)O1 | -0.256 | 0.52 | -0.0864 | 0.75 | 1.12 | 1.06 | 1.11 | 0.411 (inactive) | 1.06 | -0.314
